Laboratory results reported in PubChem BioAssay AID720708 (National Center for Advancing Translational Sciences (NCATS), 2013).
Among all 360,000 compounds or so, about 660 (0.18%) were called active. Inconclusive results (about 2%) are left out. The sample holds actives, similar compounds and a random draw of the others, so the mix is not that of the screen. Values without a mark were called inactive. The call rests on the fitted dose curve; in most records, active means well fitted inhibition curve with a large enough effect; inconclusive means small, poorly fitted or top-dose-only effect; inactive means no such curve, though single readings can be large or run the other way.

These molecules were tested against Rap guanine nucleotide exchange factor 4 (Homo sapiens) (UniProt Q8WZA2) (assay: qHTS for Antagonist of cAMP-regulated guanine nucleotide exchange factor 2 (EPAC2): primary screen). Details: EPAC2 GEF exchange of Rap1B-BODIPY-GDP, fluorescence; series mostly up to 114 µM; activity, negative = inhibition: at the top concentration.
Rap guanine nucleotide exchange factor 4 (Homo sapiens), sequence (Q8WZA2 whole entry, looked up): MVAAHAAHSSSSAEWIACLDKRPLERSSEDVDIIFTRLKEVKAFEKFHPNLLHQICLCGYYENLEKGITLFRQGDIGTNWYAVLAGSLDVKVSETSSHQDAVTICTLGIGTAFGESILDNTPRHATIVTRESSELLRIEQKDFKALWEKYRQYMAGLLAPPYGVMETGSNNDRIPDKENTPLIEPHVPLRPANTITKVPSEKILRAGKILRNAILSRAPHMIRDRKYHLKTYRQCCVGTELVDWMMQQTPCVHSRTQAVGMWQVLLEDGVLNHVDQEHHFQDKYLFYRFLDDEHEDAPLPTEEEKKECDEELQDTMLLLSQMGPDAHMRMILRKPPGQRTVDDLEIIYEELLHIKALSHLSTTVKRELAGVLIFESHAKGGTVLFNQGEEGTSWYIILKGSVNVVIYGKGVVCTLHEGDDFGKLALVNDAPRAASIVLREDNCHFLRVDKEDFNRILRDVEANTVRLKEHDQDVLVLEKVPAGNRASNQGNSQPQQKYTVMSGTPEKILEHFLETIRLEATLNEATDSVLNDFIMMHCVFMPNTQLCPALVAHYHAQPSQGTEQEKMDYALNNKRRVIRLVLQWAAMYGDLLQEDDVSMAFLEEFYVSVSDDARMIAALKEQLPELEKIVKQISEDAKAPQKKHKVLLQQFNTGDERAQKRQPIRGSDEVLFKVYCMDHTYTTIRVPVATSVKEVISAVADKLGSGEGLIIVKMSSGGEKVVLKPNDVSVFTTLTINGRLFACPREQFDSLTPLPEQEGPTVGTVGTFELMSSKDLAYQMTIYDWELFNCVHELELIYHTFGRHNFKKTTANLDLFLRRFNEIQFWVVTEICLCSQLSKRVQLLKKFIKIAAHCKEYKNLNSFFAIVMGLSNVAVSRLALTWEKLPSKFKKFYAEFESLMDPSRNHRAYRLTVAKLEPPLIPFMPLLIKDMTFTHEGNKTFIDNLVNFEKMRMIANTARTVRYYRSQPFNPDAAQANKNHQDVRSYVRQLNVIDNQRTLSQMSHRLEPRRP
Further: nearly all actives have a fitted effect of over 45% in size.
On the % scale 0 is the no-effect control and ±100 the full control effect; potency means the concentration at half of the fitted maximal effect.

Row | SMILES | activity, negative = inhibition [%] | Potency
1 | O=C(NCc1ccccc1)C1CNCC(C(=O)NCc2ccccc2)C1 (stereo not drawn) | 6.8 | –
2 | Cc1ccc(Cc2c(-c3ccc(Cl)cc3)nc3c4ccccc4ccn23)cc1 | 4.4 | –
3 | CN(CC1CCCO1)S(=O)(=O)c1ccc(C(=O)Nc2ccc([N+](=O)[O-])cc2)cc1 (stereo not drawn) | -8.12 | –
4 | COc1ccc(N(C)S(=O)(=O)c2cccc3nsnc23)cc1 | -26 | –
5 | CC(C)(C)Cc1c(C2CCCCC2)nc2ccc(Br)cn12 | -25 | –
6 | CCOCCCNc1c(CC)c(C)c(C#N)c2nc3ccccc3n12 | -11.1 | –
7 | C#CCOCCOCCOCCNc1nc(N2CCN(C(=O)CCCCCCCCCCNC(=O)[C@H]([C@@H](C)CC)n3cc(CCCCN=C(N)N)nn3)CC2)nc(N2CCN(C(=O)CCCCCCCCCCNC(=O)[C@H](CO)n3cc(CCCSC)nn3)CC2)n1 | – | 50.1 µM (active)
8 | Cc1cccc(C)c1NC(=O)C(c1ccc(C(F)(F)F)cc1)n1c(=O)c(-c2ccco2)nc2ccccc21 (stereo not drawn) | -16.5 | –
9 | O=C(Nc1cc(Cl)ccc1N1CCOCC1)c1ccc(N2CCCC2=O)cc1 | 0.558 | –
10 | O=C(Nc1ccccc1-c1nnn(CC(=O)N2CCCc3ccccc32)n1)c1cccc(Cl)c1 | -0.482 | –
11 | Cc1ccc(C(=O)Nc2c(-c3ccccc3)[nH][nH]c2=O)cc1 | -23.4 | –
12 | O=C(NCc1ccco1)c1cccc(-c2ccc3nncn3c2)c1 | -4.43 | –
13 | Cc1ccc(Nc2cc(C)nc3c(C)ccc([N+](=O)[O-])c23)cc1 | – | 44.7 µM (active)
14 | OCCC#Cc1ccc(N2C(c3ccsc3)=Cc3ccc(F)cc3C2c2c[nH]c3ccccc23)cc1 (stereo not drawn) | 6.26 | –
15 | Cc1cc(C)c2cc(C#N)c(N3CCNCC3)nc2c1 | 10.8 | –
16 | O=C(O)CCCN1C(=O)C2C3c4ccccc4C(c4ccccc43)[C@@H]2C1=O (stereo partly drawn) | 6.33 | –
17 | COc1cc(N)c(Cl)cc1C(=O)OCC(=O)c1ccc2c(c1)NC(=O)CO2 | -6.76 | –
18 | COC(=O)c1sccc1NC(=O)c1ccc(Cl)cc1 | 5.53 | –
19 | COc1ccc(NC(=O)C(c2ccncc2)n2c(=O)c(-c3cc4ccccc4[nH]3)nc3ccccc32)cc1 (stereo not drawn) | -10.2 | –
20 | COc1c(F)c(F)c(-c2csc(N)n2)c(F)c1F | 1.67 | –
21 | C=C1C2C[C@H](O)C(C)(C)[C@@]2(O)[C@H](O)C[C@]23C[C@@](C)(O)[C@H](CC[C@H]12)[C@H]3O (stereo partly drawn) | -2.34 | –
22 | COc1cccc2c(C)c(C(=O)O)[nH]c12 | 0.659 | –
23 | CCN(CC)S(=O)(=O)c1cc([N+](=O)[O-])ccc1NNC(=O)Nc1ccccc1 | -11.5 | –
24 | CCOC(=O)[C@]12CCCC=C1N(CCC1=CCCCC1)C(=O)[C@H](CC(=O)NCCCCc1ccccc1)C2 | -10.5 | –
25 | COC(=O)c1ccc2nc(-c3cccc(Br)c3)c(Cc3ccc(OC)cc3C)n2c1 | -6.84 | –

Row | SMILES | activity, negative = inhibition [%] | Potency
26 | O=C(O)c1ccccc1N=N/C(=N/Nc1cc(S(=O)(=O)O)ccc1O)c1ccccc1 | – | 50.1 µM (active)
27 | COCc1cccc(-c2csc(C(O)c3ccc(F)cc3)n2)c1 (stereo not drawn) | -6.83 | –
28 | COc1ccccc1N1CCN(C(=O)c2cc(=O)c3cc(C)cc(C)c3o2)CC1 | 3.53 | –
29 | COC(=O)C1=C[C@@H](C(=O)OC)[C@@H]2C3=C(C(=O)[C@]2(C)NC(=O)c2ccccc2)[C@H](C)n2c(=O)n(C)c(=O)n2[C@@H]3C1 | 4.54 | –
30 | CCc1nn(CCCC(=O)Nc2ccc(C)c(C)c2)c(=O)c2cc3occc3n12 | -2.6 | –
31 | CC(=O)Cc1nsc(NC(=O)c2ccc(Cl)cc2Cl)n1 | -1.18 | –
32 | Cc1ccc(-n2ncc3c2CC(C)(C)CC3NC(=O)CCc2cnn(C)c2)cc1 (stereo not drawn) | -0.921 | –
33 | C=CCNC(=S)NNC(=O)c1ccc(Br)o1 | 0.381 | –
34 | O=S(=O)(Nc1cccc(-c2ccc(N3CCOCC3)nn2)c1)c1ccc(Cl)c(Cl)c1 | -13.3 | –
35 | Cc1c2cnn(-c3ccccc3)c(=O)c2c(C)n1CCCC(=O)N1CCN(C)CC1 | -7.56 | –
36 | Cc1cccc(N2CCN(C(=O)c3cnn4c(C(F)F)cc(-c5ccccc5)nc34)CC2)c1C | -2.11 | –
37 | Cc1c(Cl)c([N+](=O)[O-])nn1CC(=O)NCCCN1CCOCC1 | 3.26 | –
38 | CN(C)c1ccc(NC(=O)c2ccncc2)c2ccccc12 | 4.4 | –
39 | CCC(C(=O)NC1CCCC1)N(C(=O)c1snc(C(N)=O)c1N)c1ccc2c(c1)OCCO2 (stereo not drawn) | -3.82 | –
40 | N#CCOc1ccc(C2=NO[C@@H]3[C@@H]4C[C@@H]([C@H]5C(=O)N(c6ccc7c(c6)OCO7)C(=O)[C@@H]45)[C@H]23)cc1 | -9.46 | –
41 | O=C1COc2ccc(C(=O)COC(=O)CCOc3ccccc3)cc2N1 | 5.36 | –
42 | COC(=O)c1cc2c(N)c(C(=O)c3ccc(Cl)cc3)sc2nc1C(OC)OC | – | 79.4 µM (active)
43 | O=C(c1cc(S(=O)(=O)N2CCOCC2)ccc1Cl)N1CCOCC1 | 2.76 | –
44 | COCOCCn1cc(CN2CCS(=O)(=O)N(Cc3ccc(-c4ccccc4)cc3)C(CC(C)C)C2=O)nn1 (stereo not drawn) | – | 10 µM (active)
45 | CCCc1nn2c(=O)cc(CSCC(=O)Nc3cccc(C)c3)nc2s1 | 6.1 | –
46 | CC(C)c1ccc(NC(=O)CCN2C(=O)c3ccc([N+](=O)[O-])cc3C2=O)cc1 | 4.46 | –
47 | O=C(c1ccc[nH]c1=S)N1CCN(S(=O)(=O)c2ccc(Br)cc2Cl)CC1 | -5.45 | –
48 | O=C(CC1C(=O)NCCN1CC(c1ccccc1)c1ccccc1)NCCc1cn[nH]c1 (stereo not drawn) | 3.71 | –
49 | CCOCCCNC(=O)C(NC(=O)Cc1c[nH]c2ccccc12)c1ccc(OC)cc1 (stereo not drawn) | -0.765 | –
50 | CCN(c1ccccc1)S(=O)(=O)c1ccc2[nH]c(=O)[nH]c2c1 | -7.42 | –

Row | SMILES | activity, negative = inhibition [%] | Potency
51 | COc1cccc2c(N/N=C/c3ccco3)cc(C)nc12 | – | 12.6 µM (active)
52 | O=C(OC1CC2CC1[C@H]1CCCCN1C2=O)N1CCOCC1 (stereo partly drawn) | 0.539 | –
53 | CCc1c(C)nc2c(OC)cccc2c1Cl | 5.13 | –
54 | O=C1NC2(CCCCC2)N=C1c1ccccc1 | 6.31 | –
55 | O=S(=O)(/N=C(/Nc1ccccc1)c1ccccc1)c1cccs1 | 5.66 | –
56 | O=C(CCC(=O)n1ncc2ccccc21)NCc1ccccc1Cl | -5.43 | –
57 | COc1cccc(C2CC(c3cccs3)=NN2C(=O)CSC2=NCCS2)c1OC (stereo not drawn) | 0.0512 | –
58 | Cc1cccc(C)c1NC1=NC(=S)N(c2ccc(N(C)C)cc2)C1(C)C | -0.385 | –
59 | COc1ccc(NC(=O)CNC(=O)Cn2ccc3ccccc3c2=O)c(OC)c1 | – | inactive
60 | Cc1cccc(NS(=O)(=O)c2ccc(C(=O)NCC(C)(C)N3CCOCC3)cc2)c1C | 24.5 | –
61 | CC(=O)NNC(=O)c1csc(Cc2c(Cl)sc3ccc(Cl)cc23)n1 | -15.8 | –
62 | Nc1[nH]c(C(=O)c2ccccc2)c(-c2ccc(Br)cc2)c1C(=O)NC1CC1 | -3.82 | –
63 | CCOCCCNC(=O)Cc1cc(=O)[nH]c(=O)[nH]1 | 12.4 | –
64 | O=c1nc(N/N=C/c2ccco2)cn[nH]1 | -1.92 | –
65 | CC1(C)OC(=O)C2=C(C[C@@H](C3CCCC3)O[C@@H]2c2ccc(Cl)cc2)O1 | -4.79 | –
66 | Cc1csc(NC(=O)CSc2nc(=O)n(CCCN(C)C)c3c2CCC3)n1 | -1.23 | –
67 | COC(=O)Cn1c(=NC(=O)c2cc(OC)c(OC)c(OC)c2)sc2cc(OC)ccc21 | -0.061 | –
68 | O=C1/C(=C/c2ccc(F)cc2)SC(=S)N1NS(=O)(=O)c1ccccc1 | – | 70.8 µM (active)
69 | COc1ccc(S(=O)(=O)N[C@@H]2C=C[C@@H](CC(=O)N3CCc4ccccc4C3)O[C@@H]2CO)cc1 | -5.82 | –
70 | O=C(OCC(=O)N1CCCCCC1)c1cnc(Cl)c(Cl)c1 | -8.72 | –
71 | CC1CCCN(C(C(=O)Nc2ccc(C(C)C)cc2)c2ccc3c(c2)OCO3)C1 (stereo not drawn) | 11.7 | –
72 | CC1(C(=O)NCc2ccco2)Cc2c(-c3ccc4c(c3)OCO4)ccnc2O1 (stereo not drawn) | -0.756 | –
73 | CCCCNC(=O)OC(C)CNC(=O)OC (stereo not drawn) | -0.338 | –
74 | CCCCCC1CCC(c2nnc(SCC(C)=O)o2)CC1 (stereo not drawn) | 8.05 | –
75 | O=C(Nc1cc(S(=O)(=O)N2CCOCC2)ccc1Cl)c1cc(=O)c2ccccc2o1 | -0.0117 | –

Row | SMILES | activity, negative = inhibition [%] | Potency
76 | O=C1OCCOC2CCCc3oc(-c4ccccc4)c1c32 (stereo not drawn) | -5.11 | –
77 | Cc1ccc(NC(=O)CSc2nc(=O)n(CCN(C)C)c3c2CCCC3)c(C)c1 | 7.61 | –
78 | O=C(NCCCn1ccnc1)/C(=C\c1ccccc1F)NC(=O)c1ccccc1 | -3.25 | –
79 | CC1(C)OC(=O)C2=C(C[C@@H](C3CC3)O[C@H]2c2ccc(Cl)cc2)O1 | -12.1 | –
80 | CC(=O)OCC(C)n1c(=O)c2ccccc2n1C(C)=O (stereo not drawn) | 2.88 | –
81 | NC(=O)NC(=O)C(OC(=O)CCNS(=O)(=O)c1ccccc1)c1ccccc1 (stereo not drawn) | -9.11 | –
82 | COC(=O)[C@]12CCCCC=C1N(CCC1=CCCCC1)C(=O)[C@H](CC(=O)N1CCSCC1)C2 | 9.02 | –
83 | CCOc1ccc(CCNC(=O)C(CC)n2nc(C)n3c(cc4sccc43)c2=O)cc1OCC (stereo not drawn) | 7.88 | –
84 | CC(C)OC(=O)c1sc2nc3c(cc2c1N)C(=O)CCC3 | 7.66 | –
85 | CCOC(=O)N1CCN(Cc2nc3c(c(=O)n(C)c(=O)n3C)n2Cc2ccccc2)CC1 | -1.88 | –
86 | N#C/C(C(=O)N1CCOCC1)=C1/SC(Cc2ccc(F)cc2)C(=O)N1c1ccccc1 (stereo not drawn) | 8.88 | –
87 | CCN(C(=O)COC(=O)c1c(NC(C)=O)sc(C)c1C)C1CCS(=O)(=O)C1 (stereo not drawn) | 2.22 | –
88 | Cc1ccc(Cl)cc1N1CCN(C(=O)c2cccc3c(=O)c(C)c(-c4ccccc4)oc23)CC1 | – | 12.6 µM (active)
89 | Cc1c(C(=O)NCC2CC2)sc(=O)n1Cc1cccc(F)c1 | 1.07 | –
90 | CCN1CCN(C(=O)c2cc3cc4ccc(OC)cc4nc3s2)CC1 | -2.76 | –
91 | COC(=O)[C@@]12C[C@@H](CC(=O)NCCCCc3ccccc3)C(=O)N(CCc3ccc(OC)c(OC)c3)C1=CCC(C)(C)C2 | 3 | –
92 | CCC(=O)NC(Nc1cc(C)ccn1)(C(F)(F)F)C(F)(F)F | -5.15 | –
93 | C=C1C(=O)OC2C1CCC(C)=CCCC1(C)OC21 (stereo not drawn) | 5.97 | –
94 | COc1ccccc1NC(=O)N1CCCC1C(=O)NCc1cccs1 (stereo not drawn) | 0.017 | –
95 | CCCCCn1c(SCCC(C)C)nc2c1c(=O)[nH]c(=O)n2C | -3.83 | –
96 | CNC(=O)c1csc(Cc2c(Cl)sc3ccc(Cl)cc23)n1 | – | 8.91 µM (active)
97 | CC(C)C[C@H]1CN([C@@H](CC(C)C)CN2CCC[C@@H]2CN2C(=O)C(=O)NC[C@@H]2Cc2ccccc2)C(=O)C(=O)N1CCc1ccccc1 | -25.2 | –
98 | O=C(NC1CCCCC1)C(c1cc2ccccc2o1)n1c(=O)c(-c2ccco2)nc2ccccc21 (stereo not drawn) | -8.44 | –
